# Casp6 inh: human caspase-6 inhibitors, primary screen, biochemical, VEID-R110 fluorescence, single point, set 2. purified caspase-6, Z-VEID-R110 cleavage fluorescence. hit rate 0.53% among 350,000. inhibition, % at 12.5 µM;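 active = mean inhibition across replicates at least about 35%, with every replicate also reaching that limit, limit read from the data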;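 also: 0% = median of neutral control wells and 100% = no fluorescence left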
# Target sequence (P55212 24-179 limits assumed): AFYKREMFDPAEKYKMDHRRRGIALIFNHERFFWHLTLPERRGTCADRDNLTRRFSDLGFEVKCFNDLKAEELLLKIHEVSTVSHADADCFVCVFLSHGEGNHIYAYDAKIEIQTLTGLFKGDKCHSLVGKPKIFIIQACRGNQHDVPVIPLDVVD
# Target sequence (P55212 194-293 limits assumed): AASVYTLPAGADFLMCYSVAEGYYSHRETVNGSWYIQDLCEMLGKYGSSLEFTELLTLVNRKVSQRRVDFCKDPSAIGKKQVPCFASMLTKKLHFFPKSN
# MBD2 inh: inhibitors of MBD2 binding to methylated DNA, primary screen, biochemical, TR-FRET, DNA-binding domain, human; Methyl-CpG-binding domain protein 2 (Homo sapiens), Q9UBB5; MBD2 binding to methylated oligonucleotide; inhibition, % at 4.4 µM; hit rate 0.31% among 370,000; in the data active = inhibition above about 13%
# LEDGF integ inh: blockers of LEDGF/p75-dependent integrase strand transfer – biochemical, TR-FRET, high throughput, primary screen; HIV-1 integrase (with human LEDGF/p75); TR-FRET IN-LEDGF/p75 DNA integration, Eu/Cy5; inhibition, % at 3.7 µM; hit rate 0.64% among 370,000; AID 743269, 2014;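 active = inhibition above the screen-wide mean plus 3 SD, cut at about 13% in these data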;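 also: signal is the Cy5 over europium emission ratio at 671 and 618 nm; 0% = plate median of compound wells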
# UHRF1 MBD2 ctr: UHRF1 methylated DNA binding inhibitors, primary screen, counter-screen for MBD2 inhibitor project, biochemical, TR-FRET, human UHRF1, single concentration. E3 ubiquitin-protein ligase UHRF1 (Homo sapiens), Q96T88. UHRF1 binding to methylated oligo. inhibition, % at 4.4 µM. hit rate 0.75% among 370,000. AID 687016, 2013; in the data active = inhibition above about 21%;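 also: UHRF1 SRA domain binding a hemimethylated CpG hairpin DNA probe; 0% = median of test compound wells and 100% = reference inhibitor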
# Starred values were filed as active, the others as inactive; . = no result given. In the library only some 1.4% were active in any assay of this set; here they are far more common.
SMILES,Casp6 inh,MBD2 inh,LEDGF integ inh,UHRF1 MBD2 ctr
CCOc1ccc(-c2cc(CCCC(=O)NCc3ccc(C)cc3)no2)cc1,0,1,2,29*
CSc1cccc(NC(=S)N(CCCN2CCC(C)CC2)Cc2cccs2)c1,-2,4,0,28*
O=C(COC(=O)c1cccc(Br)c1)NCc1ccco1,65*,11,5,13
CCCN(C(=O)c1ccc2c(SCC(=O)O)c3c(nc2c1)CCC3)c1cccc(C)c1,65*,-7,3,-3
O=C(Nc1ccc(F)cc1)N1C[C@H]2[C@@H](c3ccccc31)[C@H](CO)N2C(=O)Cc1ccncc1,-2,.,.,.
CC(O)(CS(=O)(=O)Cc1ccccc1)C(=O)Nc1cccc(C(F)(F)F)c1 (configuration not stated),40*,-5,0,-3
CC(C)CC#Cc1ccc2c(c1)O[C@H](CN(C)Cc1ccncc1)[C@@H](C)CN([C@@H](C)CO)S2(=O)=O,1,.,.,.
O=C(Nc1ccc(Cl)cc1)c1ccc2c(=O)n3c(nc2c1)CCCCC3,1,-1,-3,1
CN1[C@@H]2c3ccc(-c4ccccc4)c(=O)n3C[C@@H]2[C@@H](CO)[C@@H]1C(=O)N1CCc2ccccc2C1,2,.,.,.
C=CCNC(=S)Nc1ccc2nsnc2c1,.,-4,-3,-6
O=C1c2ccccc2NC2(CCCC2)N1O,.,2,-2,80*
CCCN1CNC(=S)N(c2ccccc2C)C1,56*,-4,2,3
CC(=O)NC1C(=O)N(CCN2CCOCC2)c2ccc(Cl)cc21 (configuration not stated),40*,2,16*,-2
C[C@@H]1CN([C@@H](C)CO)C(=O)c2cc(C#Cc3ccccc3)cnc2O[C@@H]1CN(C)C(=O)CCN1CCCCC1,-1,.,.,.
COc1cccc(OC)c1C(=O)Nc1ccc(N2CCN(C(=O)c3cccs3)CC2)cc1,4,-3,2,1
Cc1cc(C)cc(N(CC(=O)NC(C)C)C(=O)CCC(=O)Nc2ccccn2)c1,45*,3,2,2
CCSc1ccc(C(=O)NCC(=O)O)cc1,1,1,1,2
Nc1c(Cl)cc(Cl)cc1C(=O)OCC(=O)N1CCCC1,.,1,0,-1
COC(=O)CSc1nnc(-c2ccoc2C)n1-c1ccc(C)cc1,.,13,2,22*
O=C(c1ccc(F)cc1)N1CCCCN2[C@H](C1)[C@@H](c1ccc(-c3ccc(F)cc3)cc1)[C@@H]2CO,0,.,.,.
CCCN(C)C[C@@H]1Oc2cc(C#Cc3cccc(F)c3)ccc2S(=O)(=O)N([C@@H](C)CO)C[C@@H]1C,-1,.,.,.
N=C1S/C(=C\c2ccc(-c3ccccc3C(=O)O)o2)C(=O)N1c1ccc2c(c1)OCO2,20,7,-1,23*
O=C(NCC[C@@H]1CC[C@@H](NC(=O)Nc2cc(F)ccc2F)[C@@H](CO)O1)Nc1ccc(Cl)cc1,-2,.,.,.
O=C(CSc1n[nH]c(=O)n1-c1ccc2c(c1)OCCO2)Nc1ccccc1,-5,-2,1,27*
Cc1noc(C)c1NC(=O)Nc1ccc2c(c1)C(=O)N([C@@H](C)CO)C[C@H](C)[C@H](CN(C)C)OCCCC[C@H](C)O2,-1,.,.,.
SMILES,Casp6 inh,MBD2 inh,LEDGF integ inh,UHRF1 MBD2 ctr
COc1ccc(C2(c3ccc(OC)cc3)NC(=O)N(CC(=O)Nc3ccc(N4CCOCC4)cc3)C2=O)cc1,51*,-1,-5,2
Cc1ccc(S(=O)(=O)N2CCC(C(=O)OCC(=O)NCCc3ccccc3)CC2)cc1C,5,-6,0,40*
O=C(COC(=O)CSc1ccc(Br)cc1)NCc1ccco1,-47,1,2,-3
CN(C)/C=C1/C=C(C=O)OC1=O,45*,1,2,1
COc1ccccc1CNc1nc(NCc2ccccc2OC)c2sccc2n1,1,8,0,0
O=C1NN(c2ccc(F)c(Cl)c2)C(=O)/C1=C\c1cccc(OC(=O)c2cccs2)c1,.,-6,8,-3
CC(C)C(C(=O)NC1CCCC1)N(CC1CCCO1)C(=O)CNS(=O)(=O)c1ccc(F)cc1 (configuration not stated),2,-3,2,28*
C[C@@H]1CN([C@@H](C)CO)C(=O)c2cc(C#CC3CCCCC3)cnc2O[C@@H]1CN(C)Cc1ccncc1,-1,.,.,.
CC1(C)C2CCC1(C)C(NC(=O)/C=C/c1ccccc1)C2 (configuration not stated),3,-5,-2,25*
O=C(O)c1ccc2c3c(cccc13)C(=O)N(c1ccccc1)C2=O,50*,6,5,15
O=C(c1nc2ccccn2c1CN1CCCC(c2nc3ccccc3o2)C1)N1CCCC1 (configuration not stated),51*,-6,-1,0
CC(=O)c1sc(NC(=O)c2cc(-c3ccccc3)nn2-c2ccccc2)nc1C,1,3,0,9
O=C(C[C@H]1C[C@@H]2c3cc(NC(=O)C4CCOCC4)ccc3O[C@@H]2[C@H](CO)O1)NCc1ccccn1,0,.,.,.
Cc1cc(C)c(OCC(=O)OCC(=O)NCc2cccs2)c(C)c1,2,2,-3,-4
O=C(Cn1c2ccc(F)cc2c2nc3n(c(=O)c21)CCS3)NC1CCCC1,52*,7,-5,7
COc1cccc(OCC(=O)NNC(=O)c2cccs2)c1,.,-5,1,-2
C#CCOc1ccc(/C=C2/C(=O)N(c3ccc(S(N)(=O)=O)cc3)N=C2C)cc1OC,39*,-1,5,-1
c1ccc(CN2CCN(Cc3c[nH]c4ccccc34)CC2)cc1,-1,2,3,0
COc1cc(O)c(C(CCN2CCN(c3ccccc3)CC2)c2ccc(N(C)C)cc2)c(OC)c1 (configuration not stated),0,8,3,22*
CCOC(=O)C1CCCN(C(=O)Nc2c(-c3ccccc3)noc2C)C1 (configuration not stated),-2,4,-1,32*
CCc1ccc(CN(Cc2cccnc2)C(=O)/C=C/c2ccc(OC)cc2)cc1,98*,8,4,-1
CN(C)CCNc1cccc2sc3ccc(O)cc3c(=O)c12,-8,4,-1,-6
O=C(NC[C@H]1[C@@H](c2ccccc2)[C@H](CO)N1C(=O)C1CC1)NC1CCCC1,-1,.,.,.
NS(=O)(=O)c1cccc(NC(=O)c2ccc3nc[nH]c3c2)c1,54*,-6,5,-2
C/C(=N\NC(=O)CN1CCCCC1)c1cccc([N+](=O)[O-])c1,1,0,-2,25*
CC(C)NC(=O)C1(C)Cc2c(-c3cccc(C(F)(F)F)c3)ccnc2O1 (configuration not stated),3,-8,2,38*

# Source: PubChem
